From PubChem
MEKK2 WT-MEK5 – raises or lowers MEK5 binding to wildtype human MEKK2 PB1 domain | Q9Y2U5 | binding response (% of control), % at 10 µM | 290,000 compounds, 1.1% hits | bead flow cytometry, Alexa488-MEK5 binding to MEKK2 WT; actives lie on both sides; in the data active = binding response below about 67% or above about 130%
MEKK2mut PB1 HTS – signal of MEK5 binding to mutant human MEKK2 PB1 domain | AID 1530 | 290,000 compounds, 0.35% hits | percent response, % at 10 µM | bead flow cytometry, Alexa488-MEK5 binding to MEKK2 mutant; in the data active = percent response above about 24%, passing the limit was not always enough
MEKK3 PB1 HTS – raises or lowers MEK5 binding to the human MEKK3 PB1 domain; Q99759; bead-based flow cytometry, Alexa488-MEK5 binding to MEKK3; actives lie on both sides; 0 = blocked by unlabeled MEK5, 100 = vehicle; binding response (% of control), % at 10 µM; 290,000 compounds, 1.4% hits; AID 1529;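 active = binding response more than 3 SD above or below the average of its plate-row segment, actives on both sides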;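 note: Alexa488 bead fluorescence after subtracting the streptavidin-only scavenger bead signal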
Target sequence (Q99759 whole entry, looked up, the tested form may be a part): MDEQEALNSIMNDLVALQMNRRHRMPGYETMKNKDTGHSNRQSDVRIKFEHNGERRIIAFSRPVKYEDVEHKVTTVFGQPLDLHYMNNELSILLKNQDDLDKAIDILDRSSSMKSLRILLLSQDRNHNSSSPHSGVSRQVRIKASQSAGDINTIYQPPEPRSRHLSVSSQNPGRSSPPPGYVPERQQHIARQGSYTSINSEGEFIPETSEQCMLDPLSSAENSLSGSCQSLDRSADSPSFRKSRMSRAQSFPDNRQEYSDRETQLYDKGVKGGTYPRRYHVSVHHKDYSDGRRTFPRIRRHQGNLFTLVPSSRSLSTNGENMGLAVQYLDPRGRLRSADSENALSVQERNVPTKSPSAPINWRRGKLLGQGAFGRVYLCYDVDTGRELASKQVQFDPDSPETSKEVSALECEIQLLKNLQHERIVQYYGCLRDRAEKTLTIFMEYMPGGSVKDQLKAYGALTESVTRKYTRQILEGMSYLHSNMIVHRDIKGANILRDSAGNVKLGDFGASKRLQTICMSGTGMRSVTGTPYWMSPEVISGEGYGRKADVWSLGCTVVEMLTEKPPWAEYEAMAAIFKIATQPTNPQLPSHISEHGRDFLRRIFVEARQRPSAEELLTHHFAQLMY
Arbovirus anti – blocks arbovirus infection | arbovirus infection cell-based antiviral screen | inhibition, % at 10 µM | 200,000 compounds, 0.37% hits | AID 1251; in the data active = inhibition above about 30%
Pf gamet viab – inhibitors of late stage P. falciparum gametocyte viability | P. falciparum stage V gametocytes, ATP luminescence, 24 h | inhibition, % at 10.9 µM | AID 743093 | 150,000 compounds, 0.065% hits;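 active = inhibition above the mean plus 3 SD of compounds within the control limits, set per campaign, cut at about 38% in these data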;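 note: 0% = DMSO wells and 100% = medium only without gametocytes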
Numbers without * were called inactive; [ ] = remark or other dose. In the library only some 2.4% were active in any assay of this set; here they are far more common.

For O=C(Nc1ccc(C(=O)O)cc1)/C(=C\C=C\c1ccccc1)NC(=O)c1ccc(Br)cc1 the results were MEKK2 WT-MEK5 80, MEKK2mut PB1 HTS -15, MEKK3 PB1 HTS 92, Arbovirus anti 7 and Pf gamet viab -29.
O=C(Nc1nc(-c2ccco2)cs1)c1ccccc1 was read as MEKK2 WT-MEK5 96, MEKK2mut PB1 HTS -2, MEKK3 PB1 HTS 100, Arbovirus anti 62* and Pf gamet viab -5.
Screening CCc1ccc(CCC(=O)Nc2ncc(Cc3ccccc3Cl)s2)o1 returned MEKK2 WT-MEK5 113, MEKK2mut PB1 HTS 1, MEKK3 PB1 HTS 163*, Arbovirus anti -27 and Pf gamet viab -15.
CN(C)c1ccc(NC(=O)CN2CCC(NC(=O)C3CCCCC3)CC2)cc1 was read as MEKK2 WT-MEK5 137*, MEKK2mut PB1 HTS 30* and MEKK3 PB1 HTS 103.
CC1CCCC(C)N1C(=O)c1ccc2c(c1)S(=O)(=O)c1ccccc1C2=O (centres undefined) was read as MEKK2 WT-MEK5 -12*[inhibitor], MEKK2mut PB1 HTS -26 and MEKK3 PB1 HTS 0.0*[inhibitor].
For O=C1NNC(c2ccccc2)=N/C1=C\c1ccccc1Cl the results were MEKK2 WT-MEK5 72, MEKK2mut PB1 HTS -14, MEKK3 PB1 HTS 74 and Pf gamet viab 9.
Screening CC(=O)N1CCCC1(C(=O)O)c1ccccc1 (centres undefined) returned MEKK2 WT-MEK5 -3.0*, MEKK2mut PB1 HTS 2, MEKK3 PB1 HTS 100 and Pf gamet viab 2.
For O=C1c2ccccc2C(O)N1Cc1cccs1 (centres undefined) the results were MEKK2 WT-MEK5 103, MEKK2mut PB1 HTS 2, MEKK3 PB1 HTS 102, Arbovirus anti 0 and Pf gamet viab 55*.
For OCCNc1nc(Nc2ccccc2)nc(Nc2ccccc2)n1 the results were MEKK2 WT-MEK5 114, MEKK2mut PB1 HTS 22, MEKK3 PB1 HTS 110, Arbovirus anti -3 and Pf gamet viab 5.
Cc1cccc(OCCCC(=O)NCC(=O)Nc2cccc(C)c2C)c1 was read as MEKK2 WT-MEK5 98, MEKK2mut PB1 HTS -2, MEKK3 PB1 HTS 102, Arbovirus anti 9 and Pf gamet viab 11.
For N#Cc1ccccc1NC(=O)CSc1ccc([N+](=O)[O-])cn1 the results were MEKK2 WT-MEK5 102, MEKK2mut PB1 HTS 3, MEKK3 PB1 HTS 97, Arbovirus anti -2 and Pf gamet viab 4.
Screening Cc1ccc(-c2csc(N3CCN(c4cc5c(cc4Cl)nc(C(C)N)n5CCCO)CC3)n2)cc1 (centres undefined) returned MEKK2 WT-MEK5 110, MEKK2mut PB1 HTS 10, MEKK3 PB1 HTS 102 and Pf gamet viab 15.
`CC(C)C(NC(=O)C12CC3CC(CC(C3)C1)C2)C(=O)N/N=C/C1=C(N2CCOCC2)C(=C\c2ccc([N+](=O)[O-])cc2)/CC1` (centres undefined) gave MEKK2 WT-MEK5 -2.0*, MEKK2mut PB1 HTS 3, MEKK3 PB1 HTS 96, Arbovirus anti -3 and Pf gamet viab 5.
For Cc1cc(OCc2cc(C(=O)N3CCCCCC3)no2)cc(C)c1Cl the results were MEKK2 WT-MEK5 104, MEKK2mut PB1 HTS 8 and MEKK3 PB1 HTS 106.
COc1ccc(-c2nnc(-c3cc(OC)c(OC)c(OC)c3)o2)cc1OC was read as MEKK2 WT-MEK5 94, MEKK2mut PB1 HTS 1, MEKK3 PB1 HTS 79 and Arbovirus anti 38*.
For Oc1c(Br)cc(C2N=C(c3ccccc3)NO2)cc1Br (centres undefined) the results were MEKK2 WT-MEK5 107, MEKK2mut PB1 HTS 5, MEKK3 PB1 HTS 103, Arbovirus anti 33* and Pf gamet viab -2.
CCCCCCCCOC(=O)c1c(CSC(=N)N)n(C)c2cc(Br)c(OC(C)=O)cc12 was read as MEKK2 WT-MEK5 281*, MEKK2mut PB1 HTS 136*, MEKK3 PB1 HTS 105 and Pf gamet viab 23.
CCNc1c2c3c(cccc3n(C)c1=O)C(=O)c1ccccc1-2 was read as MEKK2 WT-MEK5 83, MEKK2mut PB1 HTS -7, MEKK3 PB1 HTS 99 and Arbovirus anti -16.
CCN1CCN(C(=O)CN2C(=O)COc3ccc(C)cc32)CC1 was read as MEKK2 WT-MEK5 104, MEKK2mut PB1 HTS 1 and MEKK3 PB1 HTS 104.
`COc1ccc(C2C(C(C)=O)=C(O)C(=O)N2c2ccc(F)cc2)cc1` (centres undefined) gave MEKK2 WT-MEK5 108, MEKK2mut PB1 HTS 3 and MEKK3 PB1 HTS 106.
`CC1CCN(C(=O)C(C)Sc2nc(-c3ccccc3)cc(C(F)(F)F)n2)CC1` (centres undefined) gave MEKK2 WT-MEK5 96, MEKK2mut PB1 HTS -2, MEKK3 PB1 HTS 100 and Arbovirus anti -29.
CCOC(=O)c1c(C)n(-c2ccc(C)cc2)c2ccc(OCC(O)CNCCCO)cc12 (centres undefined) was read as MEKK2 WT-MEK5 181*, MEKK2mut PB1 HTS 40, MEKK3 PB1 HTS 106, Arbovirus anti -22 and Pf gamet viab 8.
Screening O=c1cc(O)c2ccccc2n1Cc1ccccc1 returned MEKK2 WT-MEK5 102, MEKK2mut PB1 HTS 3, MEKK3 PB1 HTS 105, Arbovirus anti 6 and Pf gamet viab 13.
Screening O=C(NC(=S)NCC1CCCO1)c1ccc([N+](=O)[O-])cc1 (centres undefined) returned MEKK2 WT-MEK5 101, MEKK2mut PB1 HTS -1, MEKK3 PB1 HTS 98 and Arbovirus anti 9.
Screening CN(C)CCN(C(=O)c1ccc2ccccc2c1)c1nc2ccc(Br)cc2s1 returned MEKK2 WT-MEK5 144*, MEKK2mut PB1 HTS 12 and MEKK3 PB1 HTS 106.
CCC(Oc1ccccc1OC)C(=O)Nc1ccc2c(c1)OCO2 (centres undefined) was read as MEKK2 WT-MEK5 99, MEKK2mut PB1 HTS 2 and MEKK3 PB1 HTS 98.
`COc1cccc(NC(=O)CSc2nc3c(sc4ccccc43)c(=O)n2CCCN2CCCC2)c1` gave MEKK2 WT-MEK5 179*, MEKK2mut PB1 HTS 21 and MEKK3 PB1 HTS 110.
COc1cccc(OC)c1C(=O)Nc1c(C)n(C)n(-c2ccccc2)c1=O was read as MEKK2 WT-MEK5 102, MEKK2mut PB1 HTS 2, MEKK3 PB1 HTS 103 and Arbovirus anti -2.
`Nc1nc(-c2ccccc2)c(-c2ccc([N+](=O)[O-])cc2)s1` gave MEKK2 WT-MEK5 82, MEKK2mut PB1 HTS -11, MEKK3 PB1 HTS 75 and Arbovirus anti 33*.
CCOc1cccc2sc(N(CCN(C)C)C(=O)/C=C/c3cccs3)nc12 was read as MEKK2 WT-MEK5 144*, MEKK2mut PB1 HTS 26* and MEKK3 PB1 HTS 105.
Cc1ccc(CNc2ccc3nnc(-c4ccccc4)n3n2)cc1 was read as MEKK2 WT-MEK5 102, MEKK2mut PB1 HTS -3, MEKK3 PB1 HTS 108 and Arbovirus anti -12.
Screening C/C(=C\c1ccccc1)C(=O)Nc1ccc(Cl)cn1 returned MEKK2 WT-MEK5 94, MEKK2mut PB1 HTS 1 and MEKK3 PB1 HTS 96.
For Cc1cccc2c1-c1sc(C(=O)NCCCN3CCCC(C)C3)cc1CO2 (centres undefined) the results were MEKK2 WT-MEK5 171*, MEKK2mut PB1 HTS 24* and MEKK3 PB1 HTS 105.
